# Data from publication PMC5540273 (PLoS ONE, 2017).
# Legend:
# Settings in all cases: concentration: 1 μM, replicates: in singlicate; n = 1
# CDK8 = tested on: CDK8
# CDK9 = tested on: CDK9
# CDKL1 = tested on: CDKL1
# CDKL2 = tested on: CDKL2
# CDKL3 = tested on: CDKL3
# CDKL5 = tested on: CDKL5
# CHEK1 = tested on: CHEK1
# CHEK2 = tested on: CHEK2
# CIT = tested on: CIT
# CLK1 = tested on: CLK1
# CLK2 = tested on: CLK2
# CLK3 = tested on: CLK3
# CLK4 = tested on: CLK4
# CSF1R-autoinhibited = tested on: CSF1R-autoinhibited
# CSF1R = tested on: CSF1R
# CSK = tested on: CSK
# CSNK1A1L = tested on: CSNK1A1L
# CSNK1A1 = tested on: CSNK1A1
# CSNK1D = tested on: CSNK1D
# CSNK1E = tested on: CSNK1E
# 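Further: KINOMEscan kinase panel screen.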
Compound,%Inh (CDK8),%Inh (CDK9),%Inh (CDKL1),%Inh (CDKL2),%Inh (CDKL3),%Inh (CDKL5),%Inh (CHEK1),%Inh (CHEK2),%Inh (CIT),%Inh (CLK1),%Inh (CLK2),%Inh (CLK3),%Inh (CLK4),%Inh (CSF1R-autoinhibited),%Inh (CSF1R),%Inh (CSK),%Inh (CSNK1A1L),%Inh (CSNK1A1),%Inh (CSNK1D),%Inh (CSNK1E)
Cc1ccc(F)c(C(=O)Nc2cccc(-c3nn4ccccc4c3-c3ccnc(Nc4cccc(F)c4)n3)c2)c1F [GSK361061],15%,0%,2%,31%,0%,5%,6%,0%,9%,32%,0%,0%,14%,0%,98.8%,39%,21%,41%,35%,54%
CN(c1ccc(NC(=O)Nc2cc(C(F)(F)F)ccc2F)cc1)c1ccnc(Nc2ccc(S(N)(=O)=O)cc2)n1 [GW809893],98.9%,93.5%,80%,99.9%,99.4%,26%,0%,20%,57%,47%,13%,0%,16%,0%,25%,9%,9%,15%,0%,1%
O=C(Nc1n[nH]c2nc(-c3ccc(O)cc3)ccc12)C1CC1 [SB-710363],0%,36%,39%,96.6%,44%,41%,0%,4%,29%,15%,21%,10%,15%,0%,0%,0%,10%,0%,0%,12%
Clc1ccc(-c2nn3ncccc3c2-c2ccnc(Nc3ccc4c(c3)OCCO4)n2)cc1 [GW829116],20%,0%,0%,4%,0%,0%,0%,2%,89%,0%,0%,0%,0%,0%,87%,0%,17%,77%,94%,98.6%
COc1cc2c(cc1OCCN1CCNCC1)ncc1c3ccc(C#N)cc3[nH]c21,19%,8%,19%,0%,10%,0%,84%,46%,98.8%,95.7%,86%,27%,91.7%,98.4%,51%,12%,0%,40%,8%,0%
Nc1ncnc2c1nc(-c1ccccc1)n2-c1ccccc1 [SKF-97293],0%,0%,3%,0%,7%,14%,4%,11%,11%,15%,28%,25%,20%,22%,7%,22%,0%,0%,10%,23%
CN1CCN(Cc2cccc(-c3ccc4c(Nc5ccc(Oc6ccccc6)cc5)ccnc4c3)c2)CC1 [GW578342],30%,0%,0%,0%,0%,0%,0%,38%,11%,11%,6%,0%,0%,43%,5%,76%,0%,0%,0%,2%
Cc1occc1-c1ncc(OC[C@@H](N)Cc2c[nH]c3ccccc23)cc1-c1ccc2[nH]nc(C)c2c1.O=C(O)C(F)(F)F [GSK682037],25%,22%,11%,43%,0%,0%,0%,0%,99.1%,32%,63%,25%,9%,0%,1%,0%,97.3%,97%,97.8%,99.9%
O=C(NC1CCN(c2ccnc(Nc3ccc(F)cc3)n2)C1)c1cc2ccccc2s1 (centres unmarked) [GSK1379716],52%,6%,0%,40%,0%,5%,0%,38%,33%,29%,0%,14%,30%,3%,2%,0%,11%,0%,0%,28%
COc1cc(Nc2ncc3c(C)nc(-c4cc5ccccc5[nH]4)n3n2)cc(OC)c1OC [GW869516],44%,0%,46%,1%,8%,0%,0%,0%,100%,88%,75%,36%,43%,0%,0%,13%,0%,30%,0%,15%
c1ccc(-c2cnc3nccnn23)cc1 [AH20685],49%,0%,11%,0%,0%,8%,0%,0%,0%,4%,0%,0%,11%,14%,0%,0%,0%,0%,11%,0%
COc1cc(Nc2nccc(N3CCC(NC(=O)c4cc5ccccc5s4)C3)n2)cc(OC)c1OC (centres unmarked) [GSK1379760],38%,5%,11%,43%,13%,1%,0%,16%,0%,4%,0%,0%,13%,23%,18%,0%,0%,41%,10%,0%
Cc1ccc(C(=O)Nc2ccc(Nc3ccnc4cc(-c5nccs5)ccc34)cc2O)cc1.Cl [GW494702],23%,0%,0%,28%,2%,0%,4%,33%,36%,1%,0%,0%,0%,44%,20%,30%,14%,0%,97.1%,8%
CN(C)Cc1ccc(-c2ccc3c(Nc4ccc(Oc5ccccn5)cc4)ccnc3c2)o1 [GW567148],4%,0%,0%,11%,0%,0%,0%,82%,0%,0%,0%,12%,0%,11%,38%,82%,9%,0%,0%,23%
COc1cccc(-c2ccc3c(NC(=O)C4CC4)n[nH]c3n2)c1 [SB-710903],50%,0%,0%,67%,0%,0%,0%,0%,5%,15%,100%,0%,20%,54%,10%,0%,12%,0%,18%,16%
CC(=O)N1CCN(c2ccc(Nc3nccc(-c4sc(C(C)C)nc4-c4cccc(NS(=O)(=O)c5cccc(Cl)c5)c4)n3)cn2)CC1 [GSK1660437],7%,68%,31%,99%,0%,73%,1%,0%,71%,11%,0%,0%,17%,0%,36%,95.4%,0%,23%,0%,0%
Cc1cccc(NC(=O)Nc2ccc(Oc3ncnc4ccn(C)c34)cc2)c1,72%,0%,11%,5%,0%,0%,0%,0%,0%,2%,0%,0%,8%,48%,99.9%,0%,0%,0%,0%,11%
Nc1ncc(-c2ccc3nccc(-c4ccncc4)c3c2)cc1S(=O)(=O)N1CCOCC1 [GSK1627798],4%,0%,0%,4%,0%,0%,0%,0%,7%,63%,72%,55%,54%,0%,3%,0%,7%,3%,37%,42%
Cc1ccc(S(=O)(=O)Nc2ccc(Nc3nccc(Nc4cccc5[nH]ncc45)n3)cc2)cc1 [GSK581271],13%,0%,2%,22%,0%,0%,0%,0%,28%,85%,0%,13%,87%,0%,22%,0%,5%,0%,46%,36%
